From ChEMBL document CHEMBL3988442, “University of Dundee, Small-Polar-MMV Screening Library” (2021)
For part of these data: Entries with a potency or affinity are not part of this list.

Tests used:
Design in all cases: scale not given: direction of the effect not stated beside the values
[1] = target: Protein translocase subunit SecA (Escherichia coli (strain K12)) (UniProt P10408); assay: Assay to Identify E. coli SecA ATPase Inhibitors; format: functional; conditions: 30 µM
[2] = target: T1, Ubiquitin-activating enzyme e1, putative (Leishmania donovani (strain BPK282A1)) (UniProt E9BSI1); assay: Leishmania donovani Ubiquitin Activating Enzyme (LdE1); format: functional; conditions: 30 µM
T1 sequence (whole entry): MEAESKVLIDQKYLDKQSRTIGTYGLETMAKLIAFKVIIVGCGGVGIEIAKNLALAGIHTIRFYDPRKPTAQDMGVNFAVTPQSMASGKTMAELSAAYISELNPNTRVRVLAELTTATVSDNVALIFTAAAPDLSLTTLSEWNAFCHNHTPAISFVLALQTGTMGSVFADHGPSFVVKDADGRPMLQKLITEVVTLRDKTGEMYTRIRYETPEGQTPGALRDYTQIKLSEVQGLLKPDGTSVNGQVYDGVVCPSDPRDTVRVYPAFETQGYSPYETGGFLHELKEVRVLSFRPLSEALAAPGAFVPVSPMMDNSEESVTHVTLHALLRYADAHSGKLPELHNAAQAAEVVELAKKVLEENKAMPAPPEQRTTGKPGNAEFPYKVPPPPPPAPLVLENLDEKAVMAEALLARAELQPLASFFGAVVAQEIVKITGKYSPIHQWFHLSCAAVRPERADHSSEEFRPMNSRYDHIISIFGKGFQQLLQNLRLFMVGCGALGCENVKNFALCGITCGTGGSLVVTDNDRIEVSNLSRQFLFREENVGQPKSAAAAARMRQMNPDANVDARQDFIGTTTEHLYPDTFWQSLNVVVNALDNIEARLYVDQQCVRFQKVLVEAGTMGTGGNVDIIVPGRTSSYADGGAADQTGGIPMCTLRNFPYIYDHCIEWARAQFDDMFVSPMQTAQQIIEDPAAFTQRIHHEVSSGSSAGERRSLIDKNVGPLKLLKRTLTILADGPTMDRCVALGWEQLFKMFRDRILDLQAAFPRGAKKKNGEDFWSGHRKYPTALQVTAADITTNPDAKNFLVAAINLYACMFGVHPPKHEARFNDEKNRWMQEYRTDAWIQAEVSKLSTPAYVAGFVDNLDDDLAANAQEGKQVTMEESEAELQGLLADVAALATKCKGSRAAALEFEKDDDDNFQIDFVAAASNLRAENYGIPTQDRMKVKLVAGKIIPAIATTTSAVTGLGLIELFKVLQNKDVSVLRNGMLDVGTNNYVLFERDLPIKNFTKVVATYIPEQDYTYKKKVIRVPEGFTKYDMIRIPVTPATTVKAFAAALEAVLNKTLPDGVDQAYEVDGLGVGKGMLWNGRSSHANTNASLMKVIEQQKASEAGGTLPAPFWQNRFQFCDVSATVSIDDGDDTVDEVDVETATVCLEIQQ

[3] = target: AMP-activated protein kinase, AMPK (Homo sapiens) (UniProt P54646+O43741+P54619+Q9UGJ0+Q9Y478+Q13131+Q9UGI9); assay: AMP-dependent Kinase enzyme assay. An in vitro enzyme assay that detects ADP turnover that is directly proportional to AMPK activity. This uses naive AMPK that is activated during the assay with MK-8722; format: functional; conditions: 30 µM
[4] = target: Sialic acid-binding Ig-like lectin 9 (Homo sapiens) (UniProt Q9Y336); assay: Hs-Siglec9 ALPHAscreen SOP 20170721; conditions: 10 µM
Chain of Sialic acid-binding Ig-like lectin 9 (Homo sapiens) (Q9Y336 whole entry): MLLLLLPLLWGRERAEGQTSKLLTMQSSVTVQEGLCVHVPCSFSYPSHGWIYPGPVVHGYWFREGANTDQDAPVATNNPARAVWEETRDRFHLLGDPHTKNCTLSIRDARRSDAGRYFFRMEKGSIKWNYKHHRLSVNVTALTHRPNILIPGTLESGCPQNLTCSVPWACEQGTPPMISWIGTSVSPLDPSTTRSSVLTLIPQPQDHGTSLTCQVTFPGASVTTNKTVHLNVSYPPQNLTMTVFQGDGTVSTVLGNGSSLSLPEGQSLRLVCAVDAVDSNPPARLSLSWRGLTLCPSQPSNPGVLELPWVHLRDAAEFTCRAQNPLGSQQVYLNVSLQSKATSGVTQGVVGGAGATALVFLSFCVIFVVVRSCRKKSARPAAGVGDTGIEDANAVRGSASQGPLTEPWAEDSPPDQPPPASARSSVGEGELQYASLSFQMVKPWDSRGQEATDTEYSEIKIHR

Trypanosoma cruzi = assay: Trypanosoma cruzi phosphomannomutase and mannose-1-phosphate guanylyltransferase assay; format: functional; conditions: 10 µM
[5] = target: T2, Arginase-2, mitochondrial (Homo sapiens) (UniProt P78540); assay: in vitro enzyme assay to detect the production of urea directly proportional to the activity of Arginase II; format: functional; conditions: 33.3 µM; further: in the data most compounds retested in dose-response had high values
T2 sequence (whole entry): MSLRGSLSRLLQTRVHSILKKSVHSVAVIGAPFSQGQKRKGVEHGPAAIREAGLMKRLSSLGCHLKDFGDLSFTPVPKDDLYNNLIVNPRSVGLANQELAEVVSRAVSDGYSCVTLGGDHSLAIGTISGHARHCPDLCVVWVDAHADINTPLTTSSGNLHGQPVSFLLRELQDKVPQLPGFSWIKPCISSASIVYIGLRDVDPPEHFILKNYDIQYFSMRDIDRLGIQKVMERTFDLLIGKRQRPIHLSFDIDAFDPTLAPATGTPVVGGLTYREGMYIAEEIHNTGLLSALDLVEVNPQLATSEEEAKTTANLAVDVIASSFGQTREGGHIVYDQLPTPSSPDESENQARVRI

[6] = target: T3, Proteasome subunit beta (Trypanosoma cruzi) (UniProt O96673); assay: Trypanosoma cruzi proteasome chymotrypsin-like activity (TcProtChymo) assay.; further: in the data most compounds retested in dose-response had high values; format: functional; conditions: 9.37 µM
T3 sequence (whole entry): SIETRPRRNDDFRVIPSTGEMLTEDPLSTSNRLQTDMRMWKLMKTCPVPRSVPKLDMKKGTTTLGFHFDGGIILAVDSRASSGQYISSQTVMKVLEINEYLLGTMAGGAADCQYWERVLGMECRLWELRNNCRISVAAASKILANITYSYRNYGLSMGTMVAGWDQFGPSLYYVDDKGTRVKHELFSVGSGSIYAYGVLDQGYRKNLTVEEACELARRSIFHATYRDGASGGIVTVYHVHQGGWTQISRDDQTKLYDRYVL

Homo sapiens = organism: Homo sapiens; assay: To identify inhibition of the IFN signalling (Jak-Stat) pathway via expression of an eGFP reporter gene under the control of an IFN-stimulated response element (ISRE) containing MxA promoter.; format: functional; conditions: 30 µM
[7] = target: T4, Tyrosyl-tRNA synthetase, putative (Trypanosoma cruzi (strain CL Brener)) (UniProt Q4DSP6); assay: Trypanosoma cruzi tyrosyl tRNA synthetase (TcYRS) _High Tyrosine SOP; format: functional; conditions: 30 µM; further: in the data most compounds retested in dose-response had high values
T4 sequence (whole entry): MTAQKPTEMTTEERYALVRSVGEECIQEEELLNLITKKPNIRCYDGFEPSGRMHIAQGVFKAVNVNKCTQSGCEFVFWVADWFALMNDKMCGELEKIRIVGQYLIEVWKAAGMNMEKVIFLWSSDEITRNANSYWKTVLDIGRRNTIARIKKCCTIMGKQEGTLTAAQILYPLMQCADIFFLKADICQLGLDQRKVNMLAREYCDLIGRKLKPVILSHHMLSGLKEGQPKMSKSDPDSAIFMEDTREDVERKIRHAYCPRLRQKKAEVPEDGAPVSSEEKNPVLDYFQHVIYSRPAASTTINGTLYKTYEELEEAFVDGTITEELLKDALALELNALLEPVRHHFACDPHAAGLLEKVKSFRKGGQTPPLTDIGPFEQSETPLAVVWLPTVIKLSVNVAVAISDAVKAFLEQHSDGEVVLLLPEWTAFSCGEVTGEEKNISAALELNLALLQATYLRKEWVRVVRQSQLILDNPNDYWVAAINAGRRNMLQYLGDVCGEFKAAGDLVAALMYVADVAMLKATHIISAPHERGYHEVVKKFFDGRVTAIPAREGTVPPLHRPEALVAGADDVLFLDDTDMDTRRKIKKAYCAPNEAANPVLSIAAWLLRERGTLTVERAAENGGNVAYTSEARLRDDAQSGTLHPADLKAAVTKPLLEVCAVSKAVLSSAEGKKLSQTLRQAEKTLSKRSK

[8] = target: T4, Tyrosyl-tRNA synthetase, putative (Trypanosoma cruzi (strain CL Brener)); assay: Trypanosoma cruzi tyrosyl tRNA synthetase (TcYRS) SOP; format: functional; conditions: 30 µM
[9] = target: Chromo domain-containing protein 1 (Saccharomyces cerevisiae (strain ATCC 204508 / S288c) (Baker's yeast)) (UniProt P32657); assay: ScCHD-1 Enzyme Inhibition Assay; format: functional; conditions: 30 µM; further: in the data most compounds retested in dose-response had high values
Chain of Chromo domain-containing protein 1 (Saccharomyces cerevisiae (strain ATCC 204508 / S288c) (Baker's yeast)) (P32657 whole entry, the tested form may be a part): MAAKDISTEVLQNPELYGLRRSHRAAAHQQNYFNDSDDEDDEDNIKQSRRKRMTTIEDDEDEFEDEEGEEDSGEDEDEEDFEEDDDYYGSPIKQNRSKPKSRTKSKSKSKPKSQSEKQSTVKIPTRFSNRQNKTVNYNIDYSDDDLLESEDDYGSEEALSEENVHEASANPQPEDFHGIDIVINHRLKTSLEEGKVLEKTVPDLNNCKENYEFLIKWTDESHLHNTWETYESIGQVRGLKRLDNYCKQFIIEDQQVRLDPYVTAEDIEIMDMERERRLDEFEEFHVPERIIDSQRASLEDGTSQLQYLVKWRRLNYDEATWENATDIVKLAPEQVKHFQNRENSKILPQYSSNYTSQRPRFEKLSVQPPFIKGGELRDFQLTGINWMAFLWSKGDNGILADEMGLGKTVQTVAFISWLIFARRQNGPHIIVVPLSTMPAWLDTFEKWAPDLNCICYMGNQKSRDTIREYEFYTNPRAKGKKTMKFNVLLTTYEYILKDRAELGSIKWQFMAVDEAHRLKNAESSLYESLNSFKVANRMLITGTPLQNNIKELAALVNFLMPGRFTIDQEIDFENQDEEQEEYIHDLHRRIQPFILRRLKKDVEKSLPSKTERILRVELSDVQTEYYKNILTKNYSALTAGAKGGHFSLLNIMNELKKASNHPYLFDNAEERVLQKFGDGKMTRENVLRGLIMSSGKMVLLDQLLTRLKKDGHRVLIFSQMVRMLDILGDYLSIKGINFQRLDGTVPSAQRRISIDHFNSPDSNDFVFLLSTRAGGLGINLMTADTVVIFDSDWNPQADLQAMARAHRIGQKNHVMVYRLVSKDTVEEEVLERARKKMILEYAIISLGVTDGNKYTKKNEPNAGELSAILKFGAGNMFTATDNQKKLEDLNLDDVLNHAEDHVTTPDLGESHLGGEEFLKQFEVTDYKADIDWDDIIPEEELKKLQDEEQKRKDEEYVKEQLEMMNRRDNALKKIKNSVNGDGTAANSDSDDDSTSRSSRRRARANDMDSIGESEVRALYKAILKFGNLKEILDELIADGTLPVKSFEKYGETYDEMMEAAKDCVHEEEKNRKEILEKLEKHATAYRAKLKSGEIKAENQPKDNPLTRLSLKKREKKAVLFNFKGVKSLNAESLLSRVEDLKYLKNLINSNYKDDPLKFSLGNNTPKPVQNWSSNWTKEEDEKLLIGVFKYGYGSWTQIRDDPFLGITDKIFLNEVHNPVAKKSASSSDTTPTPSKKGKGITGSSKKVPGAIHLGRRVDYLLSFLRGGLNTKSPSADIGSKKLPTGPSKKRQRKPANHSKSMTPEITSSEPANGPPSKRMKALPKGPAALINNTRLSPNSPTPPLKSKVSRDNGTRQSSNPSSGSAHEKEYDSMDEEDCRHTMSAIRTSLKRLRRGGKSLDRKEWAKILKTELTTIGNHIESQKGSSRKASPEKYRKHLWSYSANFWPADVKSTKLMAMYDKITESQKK

Chain of Protein translocase subunit SecA (Escherichia coli (strain K12)) (P10408 whole entry): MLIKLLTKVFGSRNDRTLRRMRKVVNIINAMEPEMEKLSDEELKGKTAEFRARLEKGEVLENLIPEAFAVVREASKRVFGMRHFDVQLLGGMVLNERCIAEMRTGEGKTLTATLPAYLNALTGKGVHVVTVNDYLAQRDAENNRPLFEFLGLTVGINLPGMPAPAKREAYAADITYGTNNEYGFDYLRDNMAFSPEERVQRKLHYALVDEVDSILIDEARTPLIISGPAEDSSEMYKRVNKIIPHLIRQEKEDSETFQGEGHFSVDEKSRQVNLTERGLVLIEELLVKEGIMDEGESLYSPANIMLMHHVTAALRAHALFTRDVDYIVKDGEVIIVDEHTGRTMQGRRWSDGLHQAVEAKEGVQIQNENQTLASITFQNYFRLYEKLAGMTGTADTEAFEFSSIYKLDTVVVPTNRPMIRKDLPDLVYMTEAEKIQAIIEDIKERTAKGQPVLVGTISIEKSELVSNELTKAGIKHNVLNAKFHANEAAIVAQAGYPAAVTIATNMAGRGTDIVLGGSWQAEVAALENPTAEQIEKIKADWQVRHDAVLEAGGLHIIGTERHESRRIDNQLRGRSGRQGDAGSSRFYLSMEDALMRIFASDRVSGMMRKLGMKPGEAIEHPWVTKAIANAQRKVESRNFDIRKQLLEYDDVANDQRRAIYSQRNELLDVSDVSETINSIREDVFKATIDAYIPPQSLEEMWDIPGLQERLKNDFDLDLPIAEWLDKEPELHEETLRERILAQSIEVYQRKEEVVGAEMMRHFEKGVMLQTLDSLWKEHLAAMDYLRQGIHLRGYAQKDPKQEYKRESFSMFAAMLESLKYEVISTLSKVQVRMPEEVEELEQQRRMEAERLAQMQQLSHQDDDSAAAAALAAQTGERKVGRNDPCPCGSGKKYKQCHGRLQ

SMILES | Percent Effect [1] [%] | Percent Effect [2] [%] | Percent Effect [3] [%] | Percent Effect [4] [%] | Percent Effect (Trypanosoma cruzi) [%] | Percent Effect [5] [%] | Percent Effect [6] [%] | Percent Effect (Homo sapiens) [%] | Percent Effect [7] [%] | Percent Effect [8] [%] | Percent Effect [9] [%]
CC(O)CN1CCN(C(=O)c2ccc(N(C)C)nn2)CC1 (stereo unspecified) | -4.58 | 10.4 | -1.75 | 11.7 | 3.93 | 4.27 | 1.18 | 17.9 | 3.88 | 12.2 | -9.31
COCCNC(=O)Cn1nc(C(C)C)c2cnn(C(C)(C)C)c2c1=O | -2.65 | 5.48 | -1.93 | 5.56 | 3.72 | -1.36 | 17.6 | 15.1 | 8.6 | 15 | -6.24
Cc1cc(C(=O)N2CCC(c3nccn3CCCN(C)C)CC2)no1 | 1.38 | 11 | -2.51 | 3.99 | 2.74 | 10.9 | 20.8 | 21.1 | 6.45 | 17.5 | -13.1
CN1CCC(Cc2cc(Nc3ncccn3)ncn2)CC1 | -1.87 | 6.76 | 11.2 | 0.0242 | -1.98 | -1.16 | 2.34 | 6.81 | 4.3 | 9.09 | -10.4
COc1cccc(CNc2c(C)cnc3c2c(=O)n(C)c(=O)n3C)c1 | -2.5 | 16.4 | -3.93 | -14.8 | 2.35 | 0.909 | 15.4 | 21.6 | 3.23 | 20 | -6.85
Cc1cnn(C2CCCN(C(=O)CCCOc3cccc(F)c3)C2)c1 (stereo unspecified) | -4.89 | -1.27 | 42.4 | 2.93 | 0.513 | 4.52 | 0 | 3.38 | -3.12 | -5.06 | -28.9
Cc1nc(C)n(CC2CCCN(CC(=O)Nc3nncs3)C2)n1 (stereo unspecified) | -2.17 | -2.63 | 3.08 | 5.75 | -2.26 | -1.15 | 4.84 | -3.5 | 1.47 | 0 | -0.768
O=C(Cc1ccccn1)N1C[C@@H]2CC[C@H](C1)N(Cc1ccccc1)C2=O | -1.67 | 2.7 | 0.96 | 6.03 | -4.05 | -4.29 | 14.7 | 12 | 5.82 | 4.88 | -2.65
O=C(O)[C@@H]1CN(C(=O)c2cc(C3CC3)n[nH]2)C[C@H]1c1cccc(F)c1 | -3.18 | 16.4 | -3.35 | 7.52 | 2.98 | -7.58 | 14.5 | -4.38 | 3.12 | 21 | -6.55
CCc1ncncc1C(=O)N1CCCN(Cc2ccc(C)cc2)CC1 | -6.16 | 2.63 | 1.25 | -3.26 | -6.44 | -0.36 | 0.592 | 6.25 | -2.46 | -13.6 | 6.06
O=C(c1ccoc1)N1CC[C@@H]2[C@H]1CCC(=O)N2c1ccccc1 | -4.24 | 10.7 | 10.1 | -2.97 | -1.97 | -1.63 | 5.02 | 10.8 | 9.57 | 14.1 | -0.93
COCC(O)CNC(=O)c1cnc(-c2ccccc2)nc1O (stereo unspecified) | 2.38 | 8.11 | -5.21 | 5.6 | 3.28 | -0.476 | 8.97 | 13.5 | 8.99 | 19.5 | -0.825
Cn1ccnc1CNC(=O)N(CCCO)C1CCCc2ccccc21 (stereo unspecified) | -2.21 | 5.26 | -1.41 | -4.25 | 2.43 | -3.55 | -3.36 | 8.36 | 2.13 | 10.4 | -9.5
COc1ccc(CNC2CCCN(Cc3noc(C)n3)C2)cc1F (stereo unspecified) | -10.4 | 10.4 | 0.711 | 4.31 | -5.06 | -3.2 | -1.01 | 32.5 | 0.971 | -2.44 | -5.61
O=C(c1ccoc1)N1CCCn2cnc(COCC3CC3)c2C1 | -3.46 | 13.5 | 6.15 | -4.88 | 1.07 | 9.24 | 22.1 | 0.302 | 2.16 | 15.4 | -0.464
CN(C)CC(=O)N1Cc2nc(C(=O)NCc3ccncc3)oc2C1 | -0.101 | 13.3 | -4.75 | 4 | 3.86 | -49.3 | 14.4 | -9.53 | 0 | 20 | -6.75
Cc1cc(C)n(CC2CN(Cc3cscn3)CCO2)n1 (stereo unspecified) | -2.86 | 23.7 | -2.52 | -2.39 | 2.63 | -0.383 | 27.2 | -6.47 | 7.35 | 21.9 | -11.6
Cc1cnn(CC2CCCN2Cc2coc(-c3ccccc3)n2)c1 (stereo unspecified) | 0.182 | -11 | -9.12 | 16.7 | 6.46 | 1.82 | 1.77 | -7.46 | 3.23 | 5 | -6.56
O=C(NCCN1CCNCC1)c1nc2ccccc2c(=O)[nH]1 | 3.26 | 9.33 | 2.04 | -5.44 | -7.47 | -10.7 | 12 | -0.251 | 4.23 | 12.8 | -7.33
Cn1cc(CN2CCn3cc(CNC(=O)c4cccn4C)nc3C2)cn1 | -0.61 | 0 | 12.6 | 0.00498 | -0.394 | -0.699 | -4.32 | 3.52 | 4.25 | 6.41 | 5.91
CS(=O)(=O)NCC(=O)N1CCCC1c1noc(C2CC2)n1 (stereo unspecified) | -3.88 | 16 | -6.02 | 25.8 | 4.19 | 41.1 | 5.58 | 0.475 | 4.92 | 13.6 | -6.99
